How the values were obtained:
Assay in all cases: PBM binding z-score (relative to random genomic background probes); higher = stronger binding; sequences stand for … in GC…GCGATTGACAGCGTAGAATGAAGG
[1] = test system: FXR:RXRa (NR concentration 270 nM, RXRa partner concentration 90 nM)
Summary of the method: (§1)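 The probes on custom Agilent 4×180K protein-binding microarrays were double-stranded, with 34-nt variable regions bearing direct-repeat seeds, single-nucleotide variants, half-site ablations and random human genomic background sequences. Incubation lasted 1 h with ligand-free nuclear receptor dimers in PBS pH 7.4, 2% milk, 0.02% Triton X-100, 1 mM DTT, 0.2 mg/mL BSA and 0.4 mg/ml salmon testes DNA. Antibodies against each partner (one per run) detected bound dimers, and fluorescence scans were regression-normalized. Binding z-scores take the random background probes as reference.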

[2] = test system: LXRa:RXRa (NR concentration 270 nM, RXRa partner concentration 90 nM)
Summary of the method: as §1

[3] = test system: LXRa homodimer (NR concentration 270 nM)
Summary of the method: as §1

[4] = test system: LXRb:RXRa (NR concentration 270 nM, RXRa partner concentration 90 nM)
Summary of the method: as §1

[5] = test system: LXRb homodimer (NR concentration 270 nM)
Summary of the method: as §1

[6] = test system: PPARa:RXRa (NR concentration 270 nM, RXRa partner concentration 90 nM)
Summary of the method: as §1

[7] = test system: PPARg:RXRa (NR concentration 180 nM, RXRa partner concentration 90 nM)
Summary of the method: as §1

[8] = test system: PPARg:RXRa 270nM:90nM, anti-RXR (NR concentration 270 nM, RXRa partner concentration 90 nM)
Summary of the method: as §1

[9] = test system: PPARg:RXRa 30nM:10nM, anti-RXR (NR concentration 30 nM, RXRa partner concentration 10 nM)
Summary of the method: as §1

[10] = test system: PPARg:RXRa 90nM:30nM, anti-RXR (NR concentration 90 nM, RXRa partner concentration 30 nM)
Summary of the method: as §1

[11] = test system: PPARg:RXRa DBDmut IVT, anti-RXR (DBD mutation: RXRa K156A/R161A, NR concentration 270 nM, RXRa partner concentration 90 nM)
Summary of the method: as §1

[12] = test system: PPARg:RXRa IVT, anti-PPARg (NR concentration 270 nM, RXRa partner concentration 90 nM)
Summary of the method: as §1

[13] = test system: PPARg DBDmut:RXRa IVT, anti-PPARg (DBD mutation: PPARg1 K132A/R137A, NR concentration 270 nM, RXRa partner concentration 90 nM)
Summary of the method: as §1

[14] = test system: PPARg DBDmut IVT, anti-PPARg (DBD mutation: PPARg1 K132A/R137A, NR concentration 270 nM)
Summary of the method: as §1

[15] = test system: PPARg homodimer (NR concentration 180 nM)
Summary of the method: as §1

[16] = test system: PXR:RXRa (NR concentration 270 nM, RXRa partner concentration 90 nM)
Summary of the method: as §1

[17] = test system: PXR homodimer (NR concentration 270 nM)
Summary of the method: as §1

[18] = test system: RARa:RXR (NR concentration 270 nM, RXRa partner concentration 90 nM)
Summary of the method: as §1

[19] = test system: RARa homodimer (NR concentration 270 nM)
Summary of the method: as §1

[20] = test system: RARb:RXRa (NR concentration 270 nM, RXRa partner concentration 90 nM)
Summary of the method: as §1

Row | Sequence | PBM binding z-score [1] | PBM binding z-score [2] | PBM binding z-score [3] | PBM binding z-score [4] | PBM binding z-score [5] | PBM binding z-score [6] | PBM binding z-score [7] | PBM binding z-score [8] | PBM binding z-score [9] | PBM binding z-score [10] | PBM binding z-score [11] | PBM binding z-score [12] | PBM binding z-score [13] | PBM binding z-score [14] | PBM binding z-score [15] | PBM binding z-score [16] | PBM binding z-score [17] | PBM binding z-score [18] | PBM binding z-score [19] | PBM binding z-score [20]
1 | CCTTACGGGTCACTGACAGGTTATATCATTTGGA | 5.35 | 4.27 | 0.675 | 3.82 | -0.0554 | 5.14 | 4.29 | 4.13 | 1.54 | 2.98 | 3.09 | 3.76 | 1.37 | 0.355 | 2.85 | 3.69 | 0.432 | 4.84 | 0.665 | 4.08
2 | AATACAGGCTCATCGTAGGCCAGAGTACGCACAG | -0.253 | -0.407 | -0.211 | -0.712 | -0.726 | -0.569 | 0.784 | -0.256 | -0.133 | -0.254 | -0.148 | -0.0891 | 0.24 | -0.0374 | -0.257 | -0.568 | -0.37 | -0.622 | 0.466 | -0.11
3 | TCTAGCAGGCCAGAGGGTCACTCCAGAGGTACGG | 0.862 | 0.694 | -0.544 | 0.582 | -0.995 | 1.91 | 1.19 | 2.54 | 1.72 | 2.31 | 0.669 | 0.586 | -1.43 | -1.75 | 0.69 | 1.08 | -0.334 | 1.92 | -0.787 | 1.89
4 | AGAATGAGGTTACCAACGATCAGGGAAACGCTTG | 1.58 | 5.96 | -0.334 | 2.43 | -0.375 | 3.66 | 2.78 | 2.43 | 0.844 | 1.7 | 3.37 | 3.5 | 0.997 | 1.46 | 0.587 | 0.991 | -0.0709 | 2.01 | -0.203 | 1.83
5 | CAAACTAGGTCACAGAGGTCTAAGTCCGTGCGTA | 4.42 | 3.56 | 0.555 | 2.13 | 0.273 | 5.17 | 8.49 | 6.93 | 5.19 | 6.98 | 8.53 | 8.91 | 1.68 | 1.67 | 0.929 | 2.54 | 0.546 | 2.8 | 0.421 | 4.13
6 | ACTAGCAGGCCAAGCGTCACTCAAGATTAGTCCG | -0.5 | -0.376 | -0.471 | -0.815 | -0.983 | 0.102 | 1.12 | 1.84 | 0.377 | 1.73 | 1.13 | 0.488 | 0.0158 | -0.899 | -0.388 | -0.885 | -0.421 | -0.946 | -1.3 | 0.43
7 | CACACTAGGTCAAGGTCAAAGTCGGTTTGTGCCA | 7.12 | 6.07 | 5.26 | 4.87 | 2.5 | 5.71 | 8.74 | 7.44 | 5.6 | 7.61 | 7.8 | 8.02 | 6.91 | 5.72 | 7.79 | 5.54 | 4.08 | 5.87 | 3.51 | 5.03
